High-throughput results (PubChem BioAssay)
Compounds with a hit are over-represented: about 19% of the library has one in this group of screens.
HT1080 IDH1KD tx = toxicity to HT-1080 IDH1 knockdown cells (counter line). HT-1080 IDH1 knockdown viability, ATP luminescence, 48 h. Potency, µM (series often up to 46.1 µM), usual class: cytotoxic. 360,000 tested, 2% active. AID 686971
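Using the IDH1-knockdown HT-1080 line run in the same batch and compound series as the NT line, viability after 48 h at 37 °C was determined by CellTiter-Glo luminescence and expressed as % activity.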
TDP1 cell noCPT = qHTS for Inhibitors of human tyrosyl-DNA phosphodiesterase 1 (TDP1): qHTS in cells in absence of CPT; 420,000 tested, 15% active; DT40 Tdp1-/- hTDP1 cells, no CPT, ATP luminescence, 48 h; Potency, µM (titrated, usually from 46.2 µM), actives largely listed as inhibitors; AID 686978, 2013; also: nearly all actives have a fitted effect of over 55% in size
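Growth of hTDP1-complemented DT40 Tdp1-knockout cells is measured by ATP luminescence after at least 48 hr compound exposure at 37 °C, with DMSO substituting for the 20 nM CPT used in the parallel screen.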
HT1080NT lethal = kills 2HG-producing HT-1080-NT fibrosarcoma cells | HT-1080-NT fibrosarcoma viability, CellTiter-Glo ATP luminescence, 48 h | Potency, µM (highest dose often 46.1 µM), usual class: cytotoxic | 360,000 tested, 1.6% active;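 also: NT is the 2HG producing partner of a matched IDH1 knockdown line; nearly all actives have a fitted effect of over 55% in size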
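Viability of the 2HG-overproducing fibrosarcoma line after 48 hours of compound exposure at 37 degrees C was determined by luminescence with CellTiter-Glo, and concentration-effect curves were then fitted and categorized.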
DT40 TDP1 CPT = growth inhibition of DT40 Tdp1-/-;hTDP1 cells with camptothecin (screen for TDP1 inhibitors). 420,000 tested, 12% active. AID 686979. chicken DT40 Tdp1-/-;hTDP1 cells + 20 nM CPT, ATP luminescence, 48 h. Potency, µM (titrated, usually from 46.2 µM), usual class: inhibitors; also: nearly all actives have a fitted effect of over 55% in size
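Chicken DT40 Tdp1-/- cells stably complemented with human TDP1 were seeded at 400 cells/well in medium containing 20 nM camptothecin, exposed to pin-transferred compounds, and grown at 37 °C for at least 48 hr. Viability was read as ATP luminescence.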
IL-1B inflam inh = blocks inflammasome-driven IL-1 beta release; THP-1 LPS/ATP IL-1B secretion, AlphaLISA, 16 h; stronger effect = lower value; activity change, % at 57.5 µM; 360,000 tested, 4.7% active; in the data active = activity change below about -50%; inconclusive = mostly about -30% to -49%
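Secreted IL-1B measured by AlphaLISA bead assay after 16 h compound exposure of THP-1 cells; compounds (final up to 57.5 uM) added 1 h before LPS (250 ng/mL) and ATP (1.25 mM) stimulation; lower signal means less secretion.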
Numbers stand for hits; n = inactive; u = inconclusive; x = not tested or not shown; ! = a repeat was not active. Unless noted, calls follow the shape of the dose curve; as a rule, active = well fitted curve in the direction sought with a large enough effect; inconclusive = small, poorly fitted or top-dose-only effect, or another doubt; inactive = no such curve, though single readings can be large; an effect the other way counts as inactive or inconclusive.

SMILES	HT1080 IDH1KD tx	TDP1 cell noCPT	HT1080NT lethal	DT40 TDP1 CPT	IL-1B inflam inh
CCN1CCN(Cc2c(O)ccc3c(=O)c(-c4ccccc4OC)coc23)CC1	n	n	n	n	n
COc1cccc(NC(=O)c2oc3ccccc3c2NC(=O)COc2ccccc2C)c1	x	n	x	n	x
Cc1ccc(-c2cc3ccccc3nc2N)cc1	n	26µM	u	16µM	n
CC1=C(C(=O)N(C(C)C)C(C)C)CC(CC(=O)NCC2CCCCC2)C(=O)N1Cc1ccc(C(C)(C)C)cc1 (stereo unspecified)	23µM	19µM	u	19µM	x
CN1CCc2nc3sc(C(=O)C45CC6CC(CC(C6)C4)C5)c(N)c3cc2C1	n	u	n	u	n
CC(=O)OC1CCC2(C)C(CCC3C4CC=C(C(C)=O)C4(C)OC(=O)CC32)C1 (stereo unspecified)	10.3µM	2.06µM	u	2.31µM	-107.4
Cc1c(C(=O)Nc2ccc3c(c2)OCO3)sc2nc(-c3ccccc3)cn12	n	u	n	u	n
COc1ccc(Cl)cc1S(=O)(=O)n1nnc2ccccc21	n	n	n	n	n
CCSc1nnc(NC(=O)CN2C(=O)N(C)C3(CCCCC3)C2=O)s1	n	n	n	n	n
FC(F)(F)Oc1ccc(NC(=S)Nc2ccccc2N2CCOCC2)cc1	n	16µM	n	u	n
O=C1N/C(=C\c2ccc(N3CCOCC3)c(F)c2)C(=O)N1Cc1ccccc1	18µM	n	u	n	n
Nc1ccc2cccnc2c1	x	n	x	u	x
COCCN=c1scc(-c2ccc3c(c2)NC(=O)CO3)n1/N=C(\C)c1ccc(O)cc1	u	u	u	u	-61
O=C(NC(c1ccc2ccccc2n1)c1cccs1)C1CCN(Cc2cccc(C(F)(F)F)c2)CC1 (stereo unspecified)	16µM	10µM	u	7.3µM	-66
Cc1nc(N2CCN(Cc3ccccc3)CC2)nc2c1C(=O)CCC2	n	16µM	n	23µM	n
Cc1ccc(S(=O)(=O)Nc2ccc3c(c2)CC(=O)N([C@H](C)CO)C[C@H](C)[C@H](CN(C)Cc2ccc4c(c2)OCO4)O3)cc1	n	18µM	n	21µM	n
CC1Sc2ccc(S(=O)(=O)CCC(=O)NC3CCCCC3C)cc2NC1=O (stereo unspecified)	n	n	n	u	n
Cc1ccc(NC(=O)c2ncn(CCCN[C@H](C)c3cccc4ccccc34)n2)cc1C	u	14.6µM	u	16.4µM	n
Cn1c(C(=O)N2CCN(c3ccc(Cl)cc3)CC2)cc2c(=O)[nH]c3ccccc3c21	n	21µM	n	u	u
Cc1cccc(C)c1-n1nnnc1C(c1ccnc2ccccc12)N1CCN(C(=O)OCc2ccccc2)CC1 (stereo unspecified)	n	16µM	n	u	n
CC1CCCN(S(=O)(=O)c2cc3c4c(c2)CC(=O)N4CCC3)C1 (stereo unspecified)	x	n	x	n	x
COc1cc(C(=O)Nc2cccc(-c3nc4cc(C)ccc4o3)c2)cc(OC)c1OC	n	u	n	23µM	n
CCCNC(=O)C1(C)CCCN(CCOc2ccccc2)C1 (stereo unspecified)	n	u	n	u	n
COc1ccc(NC(=O)C(Cc2ccccc2)n2cccc2)c(OC)c1 (stereo unspecified)	n	18µM!	n	23µM!	n
CCOC(=O)c1c2ccccc2[n+]([O-])n1[C@@H](C)C(N)=O	n	n	n	21µM	n
COc1ccccc1CN1C(=O)CN(C2CCCCCC2)C(=O)C1c1ccc(F)cc1 (stereo unspecified)	u	18µM	n	21µM	n
O=C(COC(=O)CCC(=O)c1cccs1)NC(=O)c1ccc(OC(F)F)cc1	n	n	n	n	n
COc1ccc(NC(=O)c2ccccc2NC(=O)COc2ccccc2)cc1	n	n	n	n	n
